Laboratory results: PubChem BioAssay AID1259421 (Broad Institute, 2018)
Where “and” joins values, the source holds several entries; their conditions need not be identical. Identical values can stand only once. About 610 (9.5%) of roughly 6,400 compounds were called active. No stated cut-off is given here; in the data, active means activity change below about -70%; inconclusive means no clear call, values can overlap the other calls; inactive means above that. Only a selection was taken, and actives are over-represented in it overall. Some compounds were tested as several samples or in several runs, with calls that do not always agree.

experiment: T. gondii ME49Luc in HeLa cells, luciferase assay, 72 h, no IFN-y (AID 1259421); conditions: stronger effect = lower value, concentration not given here

| Compound | activity change, negative = inhibition |
| --- | --- |
| CC(C)=CCC/C(C)=C/C=C/C(C)=C/C=C/C(C)=C/C=C/C=C(C)/C=C/C=C(C)/C=C/C=C(\C)CCC=C(C)C | -16.2% (inactive) |
| CN1C[C@H](C(=O)N[C@]2(C)O[C@@]3(O)[C@@H]4CCCN4C(=O)[C@H](Cc4ccccc4)N3C2=O)C[C@@H]2c3cccc4[nH]cc(c34)C[C@H]21 | 5.44% (inactive) and 2.08% (inactive) |
| CC(=O)[C@@]1(O)CCC2C3CCC4=CC(=O)CC[C@]4(C)C3CC[C@@]21C (stereo partly specified) | 6.92% (inactive) and 3.13% (inactive) |
| CC1(C)CCC(CN2CCN(c3ccc(C(=O)NS(=O)(=O)c4ccc(NCC5CCOCC5)c([N+](=O)[O-])c4)c(Oc4cnc5[nH]ccc5c4)c3)CC2)=C(c2ccc(Cl)cc2)C1 | -89.7% (active) |
| CC(C)=CCc1c(O)cc2oc(C)cc(=O)c2c1O | 1.96% (inactive) |
| COc1cc2nccc(Oc3ccc(NC(=O)Nc4cc(C)on4)c(Cl)c3)c2cc1OC | -84.5% (active) |
| C[C@H]1[C@H](C)CC[C@]2(C(=O)O)CC[C@]3(C)C(=CC[C@@H]4[C@@]5(C)CC[C@H](O)C(C)(C)[C@@H]5CC[C@]43C)[C@H]12 | -76.6% (active) |
| CC(C)C[C@H](NC(=O)[C@@H](Cc1c[nH]c2ccccc12)NC(=O)[C@H](Cc1ccc(O)cc1)NC(=O)[C@H](CO)NC(=O)[C@H](Cc1c[nH]c2ccccc12)NC(=O)[C@H](Cc1cnc[nH]1)NC(=O)[C@@H]1CCC(=O)N1)C(=O)N[C@@H](CCCN=C(N)N)C(=O)N1CCC[C@H]1C(=O)NCC(N)=O | -22.2% (inactive) |
| C[C@@H]([C@@H](O)c1ccc(O)cc1)N1CCC(O)(c2ccccc2)CC1 | 0.328% (inactive) and 9.44% (inactive) |
| COc1ccc(CCN(C)CCc2ccc(OC)c(OC)c2)cc1OC | 7.34% (inactive) and -3.3% (inactive) |
| CCCCCCCC/C=C/CCCCCCCC(=O)NCc1ccc(O)c(OC)c1 | 6.46% (inactive) |
| Nc1ncnc2c1ncn2[C@@H]1O[C@H](COP(=O)(O)OP(=O)(O)OP(=O)(O)OP(=O)(O)OC[C@H]2O[C@@H](n3cnc4c(N)ncnc43)C(O)C2O)C(O)C1O (stereo partly specified) | -3.47% (inactive) |
| Cc1cnc(NC(=O)C2C(=O)c3ccccc3S(=O)(=O)N2C)s1 (stereo unspecified) | 17.6% (inactive) and 14.2% (inactive) |
| Cc1cc(N2CCOCC2)ccc1Nc1nc(NC2CCCCC2)c2[nH]cnc2n1 | -50.9% (inactive) |
| CN1CCc2c(c3ccccc3n2Cc2ccc(C(=O)NO)cc2)C1 | -47% (inactive) |
| NC(=O)c1nc(F)c[nH]c1=O | 2.13% (inactive) |
| Nc1ccccc1NC(=O)c1ccc(CNC(=O)OCc2cccnc2)cc1 | -0.731% (inactive) and 6.65% (inactive) |
| CN1C(=O)C(F)=C[C@]2(C)[C@H]3CC[C@]4(C)[C@@H](C(=O)NCc5nc6ncccc6[nH]5)CC[C@H]4[C@@H]3CC[C@@H]12 | -1.27% (inactive) |
| C#C[C@]1(O)CCC2C3CCC4=C(CCC(=O)C4)C3CC[C@@]21C (stereo partly specified) | -83.2% (active) |
| CCCCCCCCNC[C@@H](O)[C@H](O)[C@@H](O)[C@@H](O)CO | 17.8% (inactive) |
| CC(=O)C1C(=O)[C@@H]2[C@H]3c4c[nH]c5cccc(c45)C[C@H]3C(C)(C)N2C1=O (stereo partly specified) | -78.3% (active) and -0.858% (inactive) |
| Cn1cc(C(=O)OCC2CCN(CCNS(C)(=O)=O)CC2)c2ccccc21 | 1.88% (inactive) and 6.2% (inactive) |
| c1cc(OCCN2CCCCC2)cc(-c2n[nH]c3ccc(-c4ncn[nH]4)cc23)c1 | -32.3% (inactive) |
| NCC(=O)CCC(=O)OCc1ccccc1 | 16.4% (inactive) |
| Cc1c(N)cccc1Cn1ccc(OCCc2cccs2)cc1=O | 1.77% (inactive) |
| CCCCC[C@H](O)/C=C/C=C\C/C=C\C/C=C\CCCC(=O)O | -37.7% (inactive) |

| Compound | activity change, negative = inhibition |
| --- | --- |
| O=c1c(-c2cc(O)c(O)c(O)c2)coc2cc(O)c(O)c(O)c12 | 8.75% (inactive) |
| COc1c(-c2ccc3cc(NS(C)(=O)=O)ccc3c2)cc(-n2ccc(=O)[nH]c2=O)cc1C(C)(C)C | 17.6% (inactive) |
| CCCCN(CCCC)C(=O)CN1C[C@H](c2ccc3c(c2)OCO3)[C@@H](C(=O)O)[C@@H]1c1ccc(OC)cc1 | 2.8% (inactive) |
| CCOc1ccc2nc(SCCN3CCOCC3)[nH]c2c1 | 17.7% (inactive) |
| CO/N=C(\C(=O)N[C@@H]1C(=O)N2C(C(=O)OCOC(=O)C(C)(C)C)=C(C)CS[C@H]12)c1csc(N)n1 | 21.8% (inactive) |
| CC12CCC3C(CCC4CC(O)CCC43C)C1CC=C2c1ccccc1 (stereo unspecified) | 6.05% (inactive) |
| CC(=O)OCC(=O)[C@H]1CC[C@H]2[C@@H]3CCC4=CC(=O)CC[C@]4(C)[C@H]3CC[C@]12C | -73.9% (active) and -75.9% (active) |
| Cc1cc2nc3c(=O)[nH]c(=O)nc-3n(C)c2cc1C=O | 9.97% (inactive) and 10.7% (inactive) |
| C=C[C@@H](C1=CC(=O)C(OC)=C(OC)C1=O)c1ccccc1 | -1.89% (inactive) |
| CCCCCCCCCC(=O)N[C@@H](Cc1c[nH]c2ccccc12)C(=O)N[C@H](CC(N)=O)C(=O)N[C@@H](CC(=O)O)C(=O)N[C@@H]1C(=O)NCC(=O)N[C@@H](CCCN)C(=O)N[C@@H](CC(=O)O)C(=O)N[C@H](C)C(=O)N[C@@H](CC(=O)O)C(=O)NCC(=O)N[C@H](CO)C(=O)N[C@@H]([C@@H](C)CC(=O)O)C(=O)N[C@@H](CC(=O)c2ccccc2N)C(=O)O[C@@H]1C | 5.37% (inactive) |
| O=c1[nH]c2cc(Cl)c(Cl)c([N+](=O)[O-])c2[nH]c1=O | 7.55% (inactive) |
| Cc1nc(NC(=O)N2CCC[C@H]2C(N)=O)sc1-c1csc(C(C)(C)C)n1 | 17.5% (inactive) |
| NC(N)=Nc1nc(CSCC/C(N)=N\S(N)(=O)=O)cs1 | 15.8% (inactive) and 7.35% (inactive) |
| CC(=O)O[C@H]1C(=O)[C@@]2(C)C([C@H](OC(=O)c3ccccc3)[C@]3(O)C[C@H](OC(=O)[C@H](O)[C@@H](NC(=O)c4ccccc4)c4ccccc4)C(C)=C1C3(C)C)[C@]1(OC(C)=O)CO[C@@H]1C[C@@H]2O (stereo partly specified) | -86.6% (active) and -77.4% (active) |
| CC(=O)OCC(=O)[C@@]1(O)[C@@H](C)CC2C3CCC4=CC(=O)C=C[C@]4(C)[C@@]3(F)[C@@H](O)C[C@@]21C (stereo partly specified) | -12.5% (inactive) |
| Cc1cc(=O)c2c(O)c3c(O)cc(O)c4c5c(O)cc(O)c6c(O)c7c(=O)cc(C)c8c1c2c(c34)c(c65)c78 | -7.43% (inactive) |
| C[C@H]1[C@H](C)CC[C@]2(C(=O)O)CC[C@]3(C)C(=CCC4[C@@]5(C)C[C@@H](O)[C@H](O)[C@@](C)(CO)C5[C@H](O)C[C@]43C)[C@H]12 (stereo partly specified) | -87.6% (active) |
| CC(=O)Oc1c(C)cc(OCC(O)CNC(C)C)c(C)c1C (stereo unspecified) | -4.5% (inactive) |
| CC(C)C[C@H](NC(=O)[C@@H](O)[C@H](N)Cc1ccccc1)C(=O)O | -0.518% (inactive) and 15% (inactive) |
| O=C(/C=C/c1cccc(S(=O)(=O)Nc2ccccc2)c1)NO | -80.9% (active) |
| O=c1cc(N2CCOCC2)nc2c3ccccc3ccn12 | 7.41% (inactive) |
| C#C[C@]1(O)CCC2C3CCc4cc(OC)ccc4C3CC[C@@]21C (stereo partly specified) | 7.57% (inactive) |
| O=C(Nc1cc2cc[nH]c2cn1)c1ccccc1 | -32.1% (inactive) |
| O=C(CNC(=O)c1ccc(Cl)cc1)NO | 36.3% (inactive) |
| N[C@@H]1CCN(O)C1=O | 15% (inactive) |
| Nc1ccc(-c2ccc3ncc4ccc(=O)n(-c5cccc(C(F)(F)F)c5)c4c3c2)cn1 | -76.7% (active) |

| Compound | activity change, negative = inhibition |
| --- | --- |
| CC(=O)NC(Cc1c[nH]c2ccccc12)C(=O)OCc1cc(C(F)(F)F)cc(C(F)(F)F)c1 (stereo unspecified) | -1.95% (inactive) |
| C[C@@H]1CN(Cc2ccc(F)cc2)[C@@H](C)CN1C(=O)c1cc2c(C(=O)C(=O)N(C)C)cn(C)c2cc1Cl | -1.84% (inactive) |
| N[C@@]1(C(=O)O)CC[C@H]2[C@H](C(=O)O)[C@H]21 | 6.82% (inactive) |
| CNc1cc2ncnc(Nc3cccc(Br)c3)c2cc1N | -8.12% (inactive) |
| CO[C@H]1C=CO[C@@]2(C)Oc3c(C)c(O)c4c(O)c(c(/C=N/N5CCN(C6CCCC6)CC5)c(O)c4c3C2=O)NC(=O)/C(C)=C\C=C[C@H](C)[C@H](O)[C@@H](C)[C@@H](O)[C@@H](C)[C@H](OC(C)=O)[C@@H]1C | -5.33% (inactive) |
| COc1ccccc1Oc1c(NS(=O)(=O)c2ccc(C)cn2)nc(-c2ccncc2)nc1OC | 7.32% (inactive) |
| CCOc1ccccc1N=Nc1c(C)[nH]n(-c2nc(-c3ccccc3)cs2)c1=O | -0.237% (inactive) |
| CC(=O)[C@H]1CCC2C3C[C@H](C)C4=CC(=O)CC[C@]4(C)C3[C@@H](O)C[C@@]21C (stereo partly specified) | -2.39% (inactive) |
| CC1CCC(C(=O)N(c2cc(C#CC(C)(C)C)sc2C(=O)O)C2CCC(O)CC2)CC1 (stereo unspecified) | 16.2% (inactive) |
| CC1(C)CCC(c2ccc(Cl)cc2)=C(CN2CCN(c3ccc(C(=O)NS(=O)(=O)c4ccc(N[C@H](CCN5CCOCC5)CSc5ccccc5)c(S(=O)(=O)C(F)(F)F)c4)cc3)CC2)C1 | -89% (active) |
| Cl/C(=C\n1cncn1)c1ccc(Cl)cc1Cl | -11.5% (inactive) |
| CCOc1ccc(Cc2nccc3cc(OCC)c(OCC)cc23)cc1OCC | -67.8% (inactive) and -79.8% (active) |
| Cc1cc(F)c(Nc2ncnc3cc(OCc4ccccc4)ccc23)cc1O | -65.2% (inactive) and -70.4% (active) |
| N[C@@H](CSS(=O)(=O)O)C(=O)O | 14.6% (inactive) |
| CC(C)=CCCC(C)(OC1OC(COC2OC(CO)C(O)C2O)C(O)C(O)C1O)C1CCC2(C)C1C(O)CC1C3(C)CCC(OC4OC(CO)C(O)C(O)C4OC4OC(CO)C(O)C(O)C4O)C(C)(C)C3CCC12C (stereo unspecified) | 4.49% (inactive) |
| CC(=O)O[C@]1(C(C)=O)CCC2C3C=C(Cl)C4=CC(=O)[C@@H]5C[C@@H]5[C@]4(C)C3CC[C@@]21C (stereo partly specified) | 11.3% (inactive) |
| CCOC(=O)[C@H](C)C[C@@H](Cc1ccc(-c2ccccc2)cc1)NC(=O)CCC(=O)O | 5.47% (inactive) |
| CC(=O)S[C@@H]1CC2=CC(=O)CC[C@]2(C)[C@H]2CC[C@@]3(C)[C@@H](CC[C@@]34CCC(=O)O4)[C@H]12 | -13.5% (inactive) and -2.91% (inactive) |
| O=c1ccc2ccc(OCCCCN3CCN(c4cccc5sccc45)CC3)cc2[nH]1 | 10.5% (inactive) |
| CCCCC(=O)O[C@]1(C(=O)CO)CCC2C3CCC4=CC(=O)CC[C@]4(C)C3[C@@H](O)C[C@@]21C (stereo partly specified) | 0.149% (inactive) and 0.816% (inactive) |
| Cn1c(=O)n(-c2ccc(C(C)(C)C#N)cc2)c2c3cc(-c4cnc5ccccc5c4)ccc3ncc21 | 13.4% (inactive) |
| CCn1c(=O)[nH]c2cc(Cl)c(Cl)cc21 | -80.8% (active) and -78.6% (active) |
| CC(=O)Nc1ccc(S(=O)(=O)Nc2onc(C)c2C)cc1 | 6.51% (inactive) |
| CC(C)N1CCN(c2ccc(C(=O)c3c(-c4ccc(O)cc4)sc4cc(O)ccc34)cc2)CC1 | -3.21% (inactive) and -13.9% (inactive) |
